{
  "source": "the supplement of paper PMC3334620",
  "note": "In all, about 33,000 sequences were measured (“E-score (-0.5 to 0.5)”: median about -0.0059, highest 2% from about 0.26 on). What follows is part of a selection rich in the highest values, with near analogues and random picks from the rest.",
  "data": [
    {"target": "T1, Cin5 (UniProt P40917)", "T1 sequence": "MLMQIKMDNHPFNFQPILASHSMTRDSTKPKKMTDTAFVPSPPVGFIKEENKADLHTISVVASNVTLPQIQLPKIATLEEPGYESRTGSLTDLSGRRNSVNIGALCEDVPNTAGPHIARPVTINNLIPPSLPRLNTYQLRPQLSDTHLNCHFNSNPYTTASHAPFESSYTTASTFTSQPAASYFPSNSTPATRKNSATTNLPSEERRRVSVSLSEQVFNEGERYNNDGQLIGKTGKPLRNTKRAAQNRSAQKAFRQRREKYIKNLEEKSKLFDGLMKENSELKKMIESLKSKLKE", "assay": "PBM E-score (8-mer binding enrichment) (E-score (-0.5 to 0.5)); higher = stronger / more preferred TF binding", "settings": "protein concentration: 100 nM; construct: GST-full length", "procedure": "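Universal 'all 10-mer' protein binding microarrays (Agilent AMADID 015681) probed with GST-tagged S. cerevisiae TFs (full-length or DBD) made by in vitro transcription/translation (PURExpress), about 100-200 nM. Bound TF was detected with fluorescent anti-GST. Each ungapped 8-mer (which stands for itself and its reverse complement) is scored by the PBM enrichment score (E-score), a modified Wilcoxon-Mann-Whitney statistic from -0.5 to +0.5, computed with the Universal PBM Analysis Suite. Scale: above 0.35 generally sequence-specific binding.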", "values": [
      {"sequence": "AACAAATA", "PBM E-score": 0.278},
      {"sequence": "AAATTCAT", "PBM E-score": 0.0992},
      {"sequence": "CAGACTGG", "PBM E-score": -0.108},
      {"sequence": "CTGCTGAC", "PBM E-score": 0.26},
      {"sequence": "ATAAGCTA", "PBM E-score": 0.2},
      {"sequence": "ATAAATAT", "PBM E-score": 0.226},
      {"sequence": "ATGCTTGG", "PBM E-score": -0.0358},
      {"sequence": "CTATAAAA", "PBM E-score": -0.0202},
      {"sequence": "CACATAGC", "PBM E-score": -0.142},
      {"sequence": "GGTATGAA", "PBM E-score": 0.126},
      {"sequence": "AGCTGCCG", "PBM E-score": -0.0554},
      {"sequence": "CTTTAATA", "PBM E-score": 0.122},
      {"sequence": "AATATTCG", "PBM E-score": 0.19},
      {"sequence": "GGTTCCCA", "PBM E-score": -0.0888},
      {"sequence": "CTTACCAA", "PBM E-score": 0.286},
      {"sequence": "ACGAGGTA", "PBM E-score": 0.0339},
      {"sequence": "CAGCTTAA", "PBM E-score": 0.0109},
      {"sequence": "ATACTAAG", "PBM E-score": 0.012},
      {"sequence": "GTCAGCAA", "PBM E-score": 0.267},
      {"sequence": "ATACGCAA", "PBM E-score": 0.217},
      {"sequence": "ATGACGTG", "PBM E-score": 0.191},
      {"sequence": "CTAATCAG", "PBM E-score": 0.14},
      {"sequence": "ATAGTAAA", "PBM E-score": 0.198},
      {"sequence": "CTGTCATA", "PBM E-score": 0.0932},
      {"sequence": "CATATAGG", "PBM E-score": 0.0225},
      {"sequence": "AAACTAGA", "PBM E-score": -0.116},
      {"sequence": "TATTAACA", "PBM E-score": 0.195},
      {"sequence": "CGCAACTA", "PBM E-score": 0.267},
      {"sequence": "GACCAGTC", "PBM E-score": -0.195},
      {"sequence": "ATGCGCAC", "PBM E-score": 0.0881},
      {"sequence": "CAGACGAC", "PBM E-score": -0.168},
      {"sequence": "AGGTGGTA", "PBM E-score": 0.0927},
      {"sequence": "CTTCAAAA", "PBM E-score": 0.0157},
      {"sequence": "CACTGAAC", "PBM E-score": 0.0413},
      {"sequence": "ATATTATG", "PBM E-score": 0.379},
      {"sequence": "AATAATAT", "PBM E-score": 0.356},
      {"sequence": "ATTACAAA", "PBM E-score": 0.306},
      {"sequence": "CAGGCAAA", "PBM E-score": -0.00195},
      {"sequence": "AGGCAGAC", "PBM E-score": -0.247},
      {"sequence": "GAATCTGA", "PBM E-score": -0.0334},
      {"sequence": "AGGCCAGA", "PBM E-score": -0.0898},
      {"sequence": "CGATATTA", "PBM E-score": 0.355},
      {"sequence": "ATGGCTGC", "PBM E-score": -0.0428},
      {"sequence": "AGATCTGA", "PBM E-score": 0.0167},
      {"sequence": "CACGTAAC", "PBM E-score": 0.0354},
      {"sequence": "GTAGAACA", "PBM E-score": -0.165},
      {"sequence": "AGACAGAC", "PBM E-score": 0.192},
      {"sequence": "GTAAATTA", "PBM E-score": 0.192},
      {"sequence": "GAGAACAC", "PBM E-score": 0.047},
      {"sequence": "CAAATATA", "PBM E-score": 0.166},
      {"sequence": "AAACCAAT", "PBM E-score": 0.188},
      {"sequence": "AGACATAT", "PBM E-score": 0.0819},
      {"sequence": "ATTCCGAG", "PBM E-score": 0.182},
      {"sequence": "TCGCAAAA", "PBM E-score": 0.156},
      {"sequence": "GATGGTAA", "PBM E-score": -0.0229},
      {"sequence": "ACTATTCG", "PBM E-score": 0.224},
      {"sequence": "TAACAATA", "PBM E-score": 0.273},
      {"sequence": "ATTATATA", "PBM E-score": 0.333},
      {"sequence": "ATAATAAC", "PBM E-score": 0.206},
      {"sequence": "ATGATTTG", "PBM E-score": 0.123},
      {"sequence": "ATGTACAA", "PBM E-score": 0.0216},
      {"sequence": "AGCTGATG", "PBM E-score": 0.14},
      {"sequence": "GAGCGGCC", "PBM E-score": -0.239},
      {"sequence": "ATAAATTA", "PBM E-score": 0.349},
      {"sequence": "CTTACCTA", "PBM E-score": 0.32},
      {"sequence": "GTATATAA", "PBM E-score": 0.222},
      {"sequence": "GGAAGTCA", "PBM E-score": 0.0165},
      {"sequence": "TATCATAA", "PBM E-score": 0.272},
      {"sequence": "CTATACAA", "PBM E-score": 0.00862},
      {"sequence": "AGTATCCC", "PBM E-score": 0.0604},
      {"sequence": "GAATATAC", "PBM E-score": 0.195},
      {"sequence": "AACTATAG", "PBM E-score": 0.051},
      {"sequence": "AGTTGTTG", "PBM E-score": 0.0199},
      {"sequence": "ACTACGTC", "PBM E-score": 0.00455},
      {"sequence": "GAATGTAA", "PBM E-score": 0.241},
      {"sequence": "AAATCCAT", "PBM E-score": 0.312},
      {"sequence": "ACAGGCTA", "PBM E-score": -0.0671},
      {"sequence": "ACTAATAG", "PBM E-score": 0.277},
      {"sequence": "CAAGCACG", "PBM E-score": -0.0414},
      {"sequence": "CCGGTTTC", "PBM E-score": 0.0044},
      {"sequence": "CATTTCGC", "PBM E-score": 0.111},
      {"sequence": "ATATTACG", "PBM E-score": 0.376},
      {"sequence": "GCAATACA", "PBM E-score": 0.274},
      {"sequence": "AACTATAA", "PBM E-score": 0.195},
      {"sequence": "AATGCTGA", "PBM E-score": 0.118},
      {"sequence": "GTGATGAA", "PBM E-score": 0.0186},
      {"sequence": "AGATTAAT", "PBM E-score": 0.218}
    ]}
  ]
}
